Screening results deposited in PubChem by National Center for Advancing Translational Sciences (NCATS).
Compounds with a hit are over-represented: about 21% of the library has one in this group of screens.
Pf growth 48h – P. falciparum growth inhibition at 48 hours (one generation); AID 504832; Potency, µM (highest dose often 28.7 µM), for inactives: at the highest dose activity change, negative = inhibition, most hits filed as inhibitors; 310,000 tested, 5.9% active; P. falciparum luciferase growth in erythrocytes, 48 h; active = well fitted inhibition curve with a large enough effect; inconclusive = small, poorly fitted or top-dose-only effect, or another doubt; inactive = no such curve, though single readings can be large or run the other way; note: potency is the fitted concentration of half-maximal effect; % is set by controls: 0 for no effect and ±100 for the full control effect
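First compound was added to culture medium, then infected red cells at 0.1% parasitemia and 2% hematocrit (final). After incubation at 37 C under 5% CO2, luciferase detection reagent was dispensed and light output recorded.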
SARS PLpro yeast – blocks SARS-CoV papain-like protease in a yeast assay. S. cerevisiae expressing SARS-CoV PLpro, growth rescue. 330,000 tested, 0.19% active. Potency, µM (titrated, usually from 32.9 µM), for inactives: top-dose activity, positive = growth rescue, most hits filed as activators; note: potency is the fitted concentration of half-maximal effect; 0% is about no effect; nearly all actives have a fitted effect of over 55% in size
NS1 function inh – blocks influenza NS1 protein function; Potency, µM (top dose mostly 46.1 µM), for inactives: at the highest dose activity, positive = more growth; 270,000 tested, 0.4% active; AID 2326; note: potency is the fitted concentration of half-maximal effect; actives are rising curves; nearly all actives have a fitted effect of over 50% in size
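Compounds were scored for reversing the slow growth caused by influenza A NS1 in S. cerevisiae, measured by optical density at 600 nm. Assay medium contained 2% galactose at pH 6.0; NS1-free yeast of the same strain were the positive control.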
Shiga inhibitor – inhibitors of Shiga toxin in Vero cells; Vero cells, Shiga toxin protein synthesis inhibition reporter; inhibition, % at 38.7 µM; 290,000 tested, 9.2% active; AID 2315; in the data active = inhibition mostly above about 28%, no sharp cut-off; inactive = mostly below about 43%; note: 0% is about no effect
Cycloheximide cs – counter-screen for Shiga toxin inhibitors: cycloheximide protein synthesis inhibition | cell reporter, cycloheximide protein synthesis inhibition counterscreen | max response, % | 300,000 tested, 12% active | AID 2314; in the data active = max response mostly above about 13%, no sharp cut-off; inactive = mostly below about 14%; note: read at 38.3 µM for the half of the compounds with a filed dose; 0% is about no effect
Pf growth 96h – P. falciparum growth inhibition at 96 hours; P. falciparum luciferase reporter growth, 96 h; Potency, µM (series often up to 28.7 µM), for inactives: top-dose activity change, negative = inhibition, hits mostly inhibitors; 320,000 tested, 6.9% active; AID 504834; active = well fitted inhibition curve with a large enough effect; inconclusive = small, poorly fitted or top-dose-only effect, or another doubt; inactive = no such curve, though single readings can be large or run the other way; note: potency is the fitted concentration of half-maximal effect; % is set by controls: 0 for no effect and ±100 for the full control effect
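Parasite growth measured via integrated firefly luciferase reporter in P. falciparum. Infected erythrocytes at 2% hematocrit, 0.05% parasitemia final were treated 96 hours at 37 C under 5% CO2, and luminescence was read.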
* = called active by the depositor; i = inactive; ? = inconclusive; . = no result given; + = active, no number; [ ] = remark or other dose. Unless noted, calls come from the whole dose curve.

SMILES	Pf growth 48h	SARS PLpro yeast	NS1 function inh	Shiga inhibitor	Cycloheximide cs	Pf growth 96h
CN(C)CCCN1c2ccccc2Sc2ccc(C(F)(F)F)cc21	?	0%	-30%	-18	-3	15µM*
Cc1ccc(OCC(=O)N2CCc3ccccc32)cc1	118%	-25%	-17%	84*	76*	100%
Cc1cc(Oc2ccc(C(C)(C)C)cc2)nc(N2CCOCC2)n1	.	7%	-4%	-5	-4	10µM*
O=C(NNC(=S)Nc1ccc(Cl)c(Cl)c1)c1ccccn1	2.3µM*	-4%	-52%	87*	37*	?
CCn1cc(Cl)c(C(=O)Nc2ccccc2C(N)=O)n1	83%	-2%	.	20	29*	13µM*
C/C(CC(=O)Nc1ccc(N(C)C)cc1)=N\NC(=O)c1ccc(Cl)cc1Cl	1%	-14%	2%	19	17	11%
O=C(c1ccco1)N1CCN(c2nnc(-c3ccccc3)c3ccccc23)CC1	.	-21%	-53%	-8	-4	?
O=C(Nc1ccc(-c2nc3ccccc3s2)c(OC(=O)c2ccccc2)c1)c1ccccc1	135%	-9%	20%	26	30*	3%
Cc1ccccc1SCC(=O)OCC(=O)NCCNC(=O)COC(=O)CSc1ccccc1C	2%	1%	.	.	.	4%
CCCCOc1ccc(/C=N/NC(=O)c2csc(C)c2C)cc1	?	-5%	2%	24	9	.
CC(C)(C)NC(=O)c1ccc(Sc2ccccc2)c([N+](=O)[O-])c1	10µM*	-5%	-9%	-8	9	?
Cc1ccc(/C(N)=N/OC(=O)CSc2ccccc2)cc1	i	-2%	-5%	79*	60*	20%
O=[N+]([O-])c1cccc(/C=C/c2ccncc2)c1	-20%	-6%	-6%	37	22*	10%
COC(=O)CCC(=O)c1oc2ccc(OC)cc2c1N	.	-4%	-4%	63	40*	1%
N#Cc1ccccc1NC(=O)CSc1cn[nH]n1	4%	17%	30%	19	2	0%
COc1ccc(CCNC(=O)CCNC(=O)c2ccc(Cl)cc2)cc1OC	-11%	-25%	5%	1	-4	?
CC(=O)c1ccc(NC(=O)c2sc3nc(C)c(C)c(C)c3c2N)cc1	119%	-2%	17%	115*	54*	-21%
NC(=O)C1(N2CCCCC2)CCN(C(=O)NC2CCCCC2)CC1	0%	-2%	7%	-36	-4	15µM*
COC(=O)[C@@H]1CC[C@H](C)[C@@H](c2ccc(C)cc2)N1C(=O)c1ccc(/C=N/OCC[C@@H]2C=C[C@H](OC(C)=O)[C@@H](COC(C)=O)O2)cc1	?	20%	?	-13	-2	10µM*
COc1ccc(CN(Cc2cccnc2)S(=O)(=O)c2ccc(-n3cnnn3)c(C)c2)cc1OC	?	0%	-17%	19	-2	?
CC(=O)Nc1ccc(NC(=O)c2cc(-c3ccc(C)cc3O)n[nH]2)cc1	?	1%	9%	27	3	?
COc1ccc(C(=O)Nc2nc(C)c(C)s2)cc1OC	76%	19%	-21%	96*	55*	?
CC(C)(C)OC(=O)N1CCC2(CC1)C(C#N)=C(N)OC1=C2C(=O)CCC1	-7%	-4%	.	-8	-2	-39%
COc1ccc(C(=O)CCNc2ccc(F)cc2)cc1	25%	0%	-6%	82*	28*	40%
CNc1ccc(Cl)nn1	2%	1%	.	-4	1	?
SMILES	Pf growth 48h	SARS PLpro yeast	NS1 function inh	Shiga inhibitor	Cycloheximide cs	Pf growth 96h
CCN(CC)C(=O)Nc1ccc(C(=O)OC)cc1	.	-3%	2%	13	16*	99%
COCCN(CC(=O)Nc1cccc(C)c1C)C(=O)c1ccc(-n2cccn2)cc1	?	6%	.	.	.	-23%
CC(C)N1CCc2c(sc(NC(=O)c3ccc(S(=O)(=O)N4CCc5ccccc54)cc3)c2C(N)=O)C1	4.1µM*	0%	29%	-11	-2	7.4µM*
Cc1ccc(N(CC(=O)N2CCCC2)S(C)(=O)=O)cc1C	-17%	-2%	-5%	-7	-2	7.4µM*
O=C(NCCc1nc2ccccc2[nH]1)c1ccc(F)cc1	11%	1%	0%	1	11	.
NS(=O)(=O)c1ccc(N=Nc2ccc(O)c3ncccc23)cc1	2.6µM*	4%	27%	-9	5	?
COc1ccccc1N(CC(=O)Nc1ccccc1C(=O)N1CCOCC1)S(C)(=O)=O	8%	2%	2%	2	-6	0%
CS(=O)(=O)c1cccc(-c2csc(N3CCC(C(N)=O)CC3)n2)c1	?	-13%	.	.	.	0%
O=C(CSc1nnc(-c2cccc(Cl)c2)o1)Nc1ccc2c(c1)OCCO2	i	-12%	16%	36*	15	i
COc1ccc(NS(=O)(=O)c2cccc(C(=O)OCC(=O)N3CCN(c4ccc(OC)cc4)CC3)c2)cc1	?	1%	.	.	.	?
COc1ccc(C)cc1S(=O)(=O)N(C)CC(=O)N1CCN(c2ccccc2)CC1	-31%	-1%	-1%	26	1	21%
CCOC(=O)c1ccc(NC(=O)CN2CCN(Cc3ccccc3)CC2)cc1	-20%	0%	-1%	-18	0	10%
CC1(C)CC(=O)c2sc(NS(=O)(=O)c3ccc(Br)cc3)nc2C1	-7%	-2%	.	-10	-3	21%
O=C1N(CN2CCN(Cc3ccccc3)CC2)c2ccccc2C12OCCCO2	i	2%	.	23	12	15%
CCOC(=O)/C(=N\Nc1cc(Cl)ccc1Cl)N1CC(C)OC(C)C1 (stereo unspecified)	?	-1%	-2%	2	-5	?
CC1Cc2cc(S(=O)(=O)N3CCCC(C(=O)N4CCCCC4)C3)ccc2N1C(=O)C1CC1 (stereo unspecified)	13µM*	-3%	-24%	-2	-2	13µM*
COCc1nc2ccccc2n1CCOc1ccccc1OC	?	4%	-16%	23	6	199%
CCCCC(=O)Nc1ncc([N+](=O)[O-])s1	23%	-1%	-45%	54*	17*	-12%
C=CCn1cnnc1SCC(=O)Nc1cccnc1Cl	-5%	-2%	.	.	.	63%
CC(Cc1cccnc1)NC(=O)c1cc(COc2ccc(F)cc2Cl)on1 (stereo unspecified)	-7%	-1%	-12%	35	15	46%
O=C(Cc1sc(Nc2ccccc2)nc1-c1ccccc1)NCc1ccccc1	-23%	0%	?	63*	31*	-85%
Cc1cc(C)c2nc(-c3ccccn3)cc(C(=O)N3CCCC3)c2c1	-13%	-10%	?	-9	-2	-10%
O=C(NCc1ccc(F)cc1)C1CCN(S(=O)(=O)c2cccc3nonc23)CC1	-15%	-2%	2%	-6	-3	4%
CC(C)(C)n1nnnc1C(c1ccc(Cl)cc1)N1CCCc2ccccc21 (stereo unspecified)	2.3µM*	0%	0%	-9	-1	33%
